This is an account of results in PMC12136788.

Changes are numbered by the printed parent chain. In all, about 24,000 sequences were measured (“enrichment r”: median about 0.99, highest 2% from about 3.7 on). For the sample, the highest values were picked, then their nearest neighbours and some sequences at random.

Sequences and labels used below:
T1: UNK ZnF1-3 (human, UniProt Q9C0B0 31-174)
T1 sequence: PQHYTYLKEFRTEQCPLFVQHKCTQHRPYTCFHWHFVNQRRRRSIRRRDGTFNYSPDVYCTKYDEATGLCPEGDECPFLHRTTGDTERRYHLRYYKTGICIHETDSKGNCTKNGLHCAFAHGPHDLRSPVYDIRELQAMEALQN

B1: chr3:184044699:184044700:+_ENSG00000114867_ENST00000411531|hu_hu|motif|central (ssRNA)
RNA: GGGAGUUCUACAGUCCGACGAUCAUUAUCUGUGCUUUCUGUGGGUACCGCUUGUUGAAGGGCUGAGAAGCGAUUCAAAGUACGGGUAGCUGGGCGAGCAGCUUCUGAUGCUGCGUCUGAGGGCUUGGCUCCUGAGCCUCCGCUCAACAGAGGAUUGAGCAUCA
B2: chrX:77155053:77155054:+_ENSG00000131174_ENST00000481445|hu_hu|motif|central (ssRNA)
RNA: GGGAGUUCUACAGUCCGACGAUCCGAACUUGGAGACGAUUUAGUGCGCUUUUGACCAAGGGAAACAUCGUGAAGGUGAAGCGGGAACUGCGGCAAUACAGCUGCUGCUUUGGUGCCAAUUCGCUUCAGGUACCCUUGAAGUGACAACAGAGGAUUGAGCAUCA
B3: chr2:153237265:153237266:-_ENSMUSG00000061411_ENSMUST00000109784|mus_mus|mus_mus_mus_hu_False|1_18 (ssRNA)
RNA: GGGAGUUCUACAGUCCGACGAUCAAAAAAAAAAAAAAAAAAGUGUCCUUGUGCCCAAAGUCUCAGGUGCUUGGAGUGUGGCUAGAAACAGCUCUUUUGGAUCCCACCUCUUUCAAAAAACAGUGUAACCAACUGGUAGGCAGGCAACAGAGGAUUGAGCAUCA
B4: chr5:71490711:71490712:+_ENSG00000131711_ENST00000296755|hu_hu|motif|central (ssRNA)
RNA: GGGAGUUCUACAGUCCGACGAUCCACAGGAGUGGGCACCUGGCCAGUGAGAUCCUUUUGGGUGGCCAGUGGCUGCUUCAGAAAGUCGGGAUGUUUGAGCUUUUCCAACCCUUCCAGGAUGUUGUACUGGGUGCUGUUCCCAGGCAACAGAGGAUUGAGCAUCA
B5: chr2:153237265:153237266:-_ENSMUSG00000061411_ENSMUST00000109784|mus_mus|mus_mus_mus_hu_False|18_78 (ssRNA)
RNA: B3 RNA with G66A, A137G, G138A, C140G, A141C, G142A
B6: chr2:153237265:153237266:-_ENSMUSG00000061411_ENSMUST00000109784|mus_mus|mus_mus_mus_hu_False|18_28 (ssRNA)
RNA: B3 RNA with A115G, A137G, G138A, C140G, A141C, G142A
B7: chr2:153237265:153237266:-_ENSMUSG00000061411_ENSMUST00000109784|mus_mus|mus_mus_mus_hu_False|18_18 (ssRNA)
RNA: B3 RNA with A137G, G138A, C140G, A141C, G142A
B8: chr2:153237265:153237266:-_ENSMUSG00000061411_ENSMUST00000109784|mus_mus|mus_mus_mus_hu_False|18_58 (ssRNA)
RNA: B3 RNA with U78C, G79A, A137G, G138A, C140G, A141C, G142A
B9: chr11:46405157:46405158:+_ENSG00000110492_ENST00000395566|hu_hu|hu_hu_hu_mus_False|8_58 (ssRNA)
RNA: GGGAGUUCUACAGUCCGACGAUCCCCUCCCCACUUUGGGCACUUGGUGUGGGCGUGAGAGGACAGGCGUGAUUGACAAAGCUAACGGGAAGACAAAAGGCACUGGUGGGUUAUAUCUUGGGCCUGUGAGAGGGAGGGGCUCCGCAACAGAGGAUUGAGCAUCA
B10: 55264158_55264526_802_CDS_ENSMUSG00000022185_ENSMUST00000148754|mouse|control|control (ssRNA)
RNA: GGGAGUUCUACAGUCCGACGAUCGAUGGACCUCCGGGUUAAGGUAUCUCCUAAUGUUACUUUCUUUACUUCGUGCUCCACAGGUGGGGGCAAGGCAACCUCCACUGACACCUGGGGUGGCGCCGGCAGCUCGGCUUCAGGCUCCAACAGAGGAUUGAGCAUCA
B11: chrX:71549400:71549401:+_ENSMUSG00000019087_ENSMUST00000019231|mus_hu|mus_mus_mus_hu_False|18_48 (ssRNA)
RNA: GGGAGUUCUACAGUCCGACGAUCGCAGUAGGAAGAGGGAAGCUCUUCAGUCCAGUGCGCUGCAGGGUGGGAAAGCAACAACACGGAACCAAUACUCCCCUCAACCCCCCCACUGGCAUGUCACACAACAAUCUGGGUCAAAGACAACAGAGGAUUGAGCAUCA
B12: chr6:42636609:42636610:-_ENSMUSG00000036667_ENSMUST00000045054|mus_hu|FALSE|FALSE (ssRNA)
RNA: GGGAGUUCUACAGUCCGACGAUCGGCAUCAAUACAGUAAACCCCCAGGGAGUCUUUCACUUCUGGCUCAACCUUUGCAUCCACUCCAGAGCCCUCGAGGAUUUUGGCCAAAGGUGCCAGGGAUGGGUGUACACCAAUGGGAGCCAACAGAGGAUUGAGCAUCA
B13: chr2:153237265:153237266:-_ENSMUSG00000061411_ENSMUST00000109784|mus_mus|mus_mus_mus_hu_False|28_58 (ssRNA)
RNA: GGGAGUUCUACAGUCCGACGAUCAAAAAAAAAAAAAAAAAAGUGUCCUUGUGCCCAAAGUCUCAGGUGCUUGGAGUGCAGCUAGAAACAGCUCUUUUGGAUCCCACCUCUUUCAGAAACAAAAUGUACCAACUGGUGAGGCAGCAACAGAGGAUUGAGCAUCA
B14: chr18:65376317:65376318:+_ENSMUSG00000024589_ENSMUST00000163516|mus_mus|motif|central (ssRNA)
RNA: GGGAGUUCUACAGUCCGACGAUCUGCUAUACCAACAGAAAACUAUCCCUUUCCUAGGAAACACUAGACAGGCUCAUGUCCGGACGCGGCAGCUGCUUCUCUGGCACACUGAAAACACUCUGGGGUGGAGUGUGCAUACACAGACAACAGAGGAUUGAGCAUCA
B15: chr2:153237265:153237266:-_ENSMUSG00000061411_ENSMUST00000109784|mus_mus|mus_mus_mus_hu_False|58_58 (ssRNA)
RNA: B13 RNA with G115A
B16: chr2:153237265:153237266:-_ENSMUSG00000061411_ENSMUST00000109784|mus_mus|mus_mus_mus_hu_False|28_28 (ssRNA)
RNA: B13 RNA with C78U, A79G
B17: chr2:153237265:153237266:-_ENSMUSG00000061411_ENSMUST00000109784|mus_hu|FALSE|FALSE (ssRNA)
RNA: B13 RNA with C78U, A79G, G115A
B18: chr2:153237265:153237266:-_ENSMUSG00000061411_ENSMUST00000109784|mus_mus|mus_mus_mus_hu_False|1_1 (ssRNA)
RNA: B3 RNA with A119C, C120A, G122A, U123A, G124U, U125G, A126U
B19: 113287723_113287843_2736_3pUTR_ENSG00000114999_ENST00000233336|human|control|control (ssRNA)
RNA: GGGAGUUCUACAGUCCGACGAUCCCUUUUUCAUUGUAAGUUCUCACAUCUCAUCAUGUUCAAGGAGGCAUUGAUUUUCUCCUCUUUUGUAAAAGUCUCACCUGACUGCAGAAAUGUUUUCUUGAGCCAAGUAGAAAUGAGGAACAACAGAGGAUUGAGCAUCA
B20: chr2:153237265:153237266:-_ENSMUSG00000061411_ENSMUST00000109784|mus_mus|mus_mus_mus_hu_False|1_28 (ssRNA)
RNA: B13 RNA with C78U, A79G, G137A, A138G, G140C, C141A, A142G

The experiment addresses T1, UNK ZnF1-3. Nature of the experiment: nsRBNS (natural sequence RNA bind-n-seq); RBNS binding buffer (assumed for nsRBNS): 25 mM Tris pH 7.5, 150 mM KCl, 3 mM MgCl2, 0.01% Triton X-100, 500 ug/ml BSA, 20 U/ml SUPERase-In, 4 C; UNK is unkempt and MSI1 is Musashi-1; names of the RNAs are library labels; protein concentration not given here; high values mean tight binding.
B1 came in with a binding signal of 0.754 enrichment R. In the case of B2 it was 0.887 enrichment R; in that of B3, 6.33 enrichment R; in that of B4, 1.1 enrichment R. In the case of B5, the binding signal was found to be 4.87 enrichment R.

Molecule B6 displayed a binding signal of 3.55 enrichment R. The molecule B7 showed a binding signal of 5.16 enrichment R.

In turn, B8 had a binding signal of 4.98 enrichment R. For B9, the binding signal came to 3.13 enrichment R. The value for B10 was 0.664 enrichment R; that for B11 was 1.29 enrichment R; that for B12 was 1.69 enrichment R. The value for B13 was 3.57 enrichment R; that for B14 was 1.06 enrichment R.

In turn, B15 showed a binding signal of 4.5 enrichment R. The value for B16 was 3.18 enrichment R; that for B17 was 6.49 enrichment R. In the case of B18 it was 6.8 enrichment R; in that of B19, 0.859 enrichment R. For B20, the binding signal amounted to 3.93 enrichment R.
